The list is not random: actives were taken first. Their share in the collection is about 1.7%.
PTHR1 agonist: activates the human parathyroid hormone receptor PTHR1; Q03431; HEK293 GP2 PTHR1 cells, GloSensor cAMP luminescence, 1 h; Potency, µM (series often up to 115 µM), inactives show top-dose activation, most hits filed as activators; hit rate 0.075% among 410,000; AID 743266; also: potency is read from the fitted curve at half-maximal effect; nearly all actives have a fitted effect of over 55% in size
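HEK-293-derived GP2 cells expressing PTHR1 and a GloSensor cAMP reporter, 3,000/well, plated overnight, given luciferin plus IBMX (each 0.5 mM as added) for 1 h at 37 °C, then compound for 1 h at 37 °C. Luminescence was read after 15 min at room temperature.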
GLP1R inv ag: inverse agonists of human GLP-1 receptor; P43220; HEK293 GLP-1R CRE-luciferase, luminescence, 24 h; GLP-1R form is constitutively active; hit rate 1.6% among 410,000; Potency, µM (top dose mostly 38.3 µM), without a hit: top-dose activity change, negative = inhibition, actives largely listed as inhibitors; AID 624417; also: potency is read from the fitted curve at half-maximal effect; % is scaled to controls: 0 for no effect and ±100 for the full control effect; nearly all actives have a fitted effect of over 55% in size
Target sequence (P43220 whole entry, looked up): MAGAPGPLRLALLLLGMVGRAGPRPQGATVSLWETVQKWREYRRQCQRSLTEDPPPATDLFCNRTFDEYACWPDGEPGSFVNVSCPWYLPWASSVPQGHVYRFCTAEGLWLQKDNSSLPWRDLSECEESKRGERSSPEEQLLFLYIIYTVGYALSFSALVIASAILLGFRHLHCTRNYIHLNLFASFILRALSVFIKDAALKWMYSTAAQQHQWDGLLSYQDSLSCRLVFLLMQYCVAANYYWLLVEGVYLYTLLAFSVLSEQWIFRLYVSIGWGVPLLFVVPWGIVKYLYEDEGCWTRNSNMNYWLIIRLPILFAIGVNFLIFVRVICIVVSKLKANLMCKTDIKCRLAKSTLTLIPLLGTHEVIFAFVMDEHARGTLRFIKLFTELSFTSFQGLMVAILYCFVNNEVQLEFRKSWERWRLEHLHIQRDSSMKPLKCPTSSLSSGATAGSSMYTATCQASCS
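HEK293 cells stably co-expressing constitutively active GLP-1R and a cAMP-responsive luciferase reporter were seeded in DMEM with 10% Nu serum, given compounds after 12 h, and incubated 24 h at 37 deg C. Luminescence was then read.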
LDHA inh: blocks human lactate dehydrogenase A. purified LDHA, NADH/diaphorase-resazurin fluorescence; stronger effect = lower value. activity change, % (values are at about 110 or 230 µM). hit rate 0.15% among 480,000; in the data active = activity change below about -30%; inconclusive = mostly about -25% to -30%;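 also: plate controls were DMSO wells for no effect and wells without enzyme for full effect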
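LDH5 2 nM; NADH 0.06 mM, pyruvate 0.2 mM; 200 mM Tris pH 7.4, EDTA, Tween-20; 5 min RT. Detection: diaphorase 0.133 mg/mL + resazurin 37 µM, fluorescence ex540/em590 at 0 and 20 min; normalized to enzyme-free and DMSO wells.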
HEK293 tox: cytotoxic in the GLP-1 receptor inverse agonist counter-screen; HEK293 cAMP-luciferase reporter cells, luminescence, 24 h; Potency, µM (series often up to 38.3 µM), without a hit: at the top dose activity change, negative = inhibition, hits mostly inhibitors; hit rate 0.13% among 410,000; AID 624418;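 also: loss of luciferase light is scored as toxicity; potency is read from the fitted curve at half-maximal effect; % is scaled to controls: 0 for no effect and ±100 for the full control effect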
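Here, cytotoxicity is scored as loss of luminescence. The MLSMR collection was tested on cells seeded in medium containing 10% Nu serum, with a 24 hr compound exposure preceded by 12 hours of culture.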
IDH1 R132H inh: inhibitors of human mutant IDH1 R132H; O75874; IDH1-R132H enzyme, NADPH consumption, diaphorase/resazurin fluorescence; hit rate 0.093% among 390,000; AID 602179; Potency, µM (doses to about 76.6 µM), for the others: at the highest dose activity change, negative = inhibition, most hits filed as inhibitors; also: potency is read from the fitted curve at half-maximal effect; % is scaled to controls: 0 for no effect and ±100 for the full control effect; nearly all actives have a fitted effect of over 65% in size
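IDH1-R132H (0.5 ug/mL dispensed) in pH 7.5 Tris buffer was preincubated 30 min with compound, then given a substrate mix of 0.016 mM NADPH and 2 mM alpha-KG for 80 min at room temperature; remaining NADPH was read by diaphorase/resazurin fluorescence.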
GLP1R ag: activates the human GLP-1 receptor; HEK293 GLP-1R CRE-luciferase, luminescence, 4-6 h; cells express a hypersensitive GLP-1R form; hit rate 0.007% among 380,000; Potency, µM (titrated, usually from 45.6 µM), inactives show at the highest dose activation, hits mostly activators; AID 624172; also: potency is read from the fitted curve at half-maximal effect; % of control where 0% means no effect
* marks the source's active call; other numbers are inactive results; i = inactive; ? = inconclusive; · = no result shown; ! = a repeat was not active; [ ] = dose if it differs, or a comment. Unless noted, calls follow the shape of the dose curve; as a rule, active = well fitted curve in the direction sought with a large enough effect; inconclusive = small, poorly fitted or top-dose-only effect, or another doubt; inactive = no such curve, though single readings can be large; an effect the other way counts as inactive or inconclusive.

SMILES	PTHR1 agonist	GLP1R inv ag	LDHA inh	HEK293 tox	IDH1 R132H inh	GLP1R ag
O=C(c1cnn2c1NC(c1ccco1)CC2C(F)(F)F)N1CCN(c2cccc(Cl)c2)CC1 (stereo unspecified)	-53%[57.5 µM]	2.2µM*	3	?	2%	-11%
Cc1cc(S(=O)(=O)NCc2ccc(N3CCN(C)CC3)cc2)c(C)s1	i	2.2µM*	-3	16%	6%	0%
COc1ccc(CN2CCN(Cc3c[nH]c4ccccc34)CC2)cc1OC	14%	-11%	-32*	3%	7%	18%
CCCCCCCCN1C(=O)[C@H](CC(=O)NCc2cccs2)C[C@@]2(C(=O)OC)CC(C)(C)CC=C12	-44%	8.9µM*	4	-6%	·	·
Cc1cnc(C(=O)Oc2c(C)cccc2C)cn1	·	·	-3	·	·	·
Cc1cc(C)cc(NS(=O)(=O)c2ccc(-c3cc(C)no3)cc2)c1	-47%	3.5µM*	2	-22%	19%	·
O=C(CCC(=O)c1ccc2c(c1)OCCO2)OCc1ccc(Cl)cc1Cl	·	·	9	·	·	·
CC(NS(=O)(=O)c1ccc(F)cc1F)C(=O)N1CCCC1 (stereo unspecified)	·	·	4	·	·	·
COc1cc(C(=O)NCC2CCCO2)cc(Cl)c1OCC(C)C (stereo unspecified)	·	·	16	·	·	·
CCN(Cc1ccccc1)CC(O)COC(c1ccc(OC)cc1)c1ccc(OC)cc1 (stereo unspecified)	i	10µM*	2	?	5%	13%
Cc1ccc(S(=O)(=O)[C@H]2CS(=O)(=O)C[C@@H]2N2CCN(c3cccc(Cl)c3)CC2)cc1	·	·	-1	·	·	·
CCOC(=O)c1cn2nc(-c3ccc(OCC)cc3)cc2nc1C1CCN(C(=O)OC(C)(C)C)CC1	i	0%	-7	-2%	-7%	-9%
CCNC(=O)NC(=O)CN(C)Cc1ccccc1	·	·	2	·	·	·
CC(C)C1C(=O)N(Cc2cn(Cc3ccco3)nn2)CCS(=O)(=O)N1Cc1ccc(-c2ccccc2)cc1 (stereo unspecified)	-14%	?	0	6%	16%	-2%
COc1ccc(NS(=O)(=O)c2cccc(NC(=O)c3ccc(S(=O)(=O)N4CCCCCC4)cc3)c2)cc1	-34%	7.9µM*	-9	-5%	-1%	1%
O=C(NNc1cccc(Cl)c1)c1cccnc1Cl	-24%	1.3µM*	0	-34%	2%	-2%
Cc1cc(Br)ccc1OCCNCc1ccccc1	-16%	8.9µM*	-18	3%	5%	40%
CNC(=O)CNC(=O)c1cc(-c2cccs2)nc2ccccc12	·	·	8	·	·	·
COc1ccc(C2NCCc3c2[nH]c2ccccc32)cc1CN1CCc2cc(OC)c(OC)cc2C1C (stereo unspecified)	-2%	8.9µM*	-3	?	-1%	10%
COc1ccc(CN2CSC(=S)N(Cc3ccccc3)C2)cc1	-5%	10µM*	2	?	0%	21%
COc1cccc(CN(C)Cc2cc(C)no2)c1OC	·	·	11	·	·	·
CC[N+]1(C)CCC2C(C1)c1cc(C)ccc1N2C(=O)c1ccccc1Cl (stereo unspecified)	·	·	21	·	·	·
COC(=O)c1[nH]c2ccc(C)cc2c1NS(=O)(=O)c1ccc(F)c(C)c1	i	10µM*	-2	-3%	18%	4%
Cc1ccc(Cn2nc(C)cc2C(=O)Nc2ccc(Cl)cc2)cc1	-8%	4.5µM*	2	0%	2%	13%
Cc1cc(C)cc(C(=O)NCCc2csc(-c3ccc(C(F)(F)F)cc3)n2)c1	-8%	8%	1	2%	7%	·
SMILES	PTHR1 agonist	GLP1R inv ag	LDHA inh	HEK293 tox	IDH1 R132H inh	GLP1R ag
Cc1cc(OCC(=O)N(C)Cc2ccccc2)ccc1Br	i	10µM*	-1	4%	2%	3%
CC1CCN(S(=O)(=O)c2ccc(NC(=O)CN3CCN(C)CC3)cc2)CC1	i	?	-41*	6%	-3%	3%
CC1CCN(CC(=O)Nc2cccc(C(=O)Nc3cccc(C(F)(F)F)c3)c2)CC1	-15%	3.2µM*	-5	?	12%	16%
C=CC[C@H](CC(=O)N(CCO)Cc1ccccc1)C(=O)N[C@H](C)COC(=O)[C@@H](CC=C)Cc1ccc(F)cc1	-49%	11µM*	0	3%	-3%	11%
Oc1ccc(Cl)cc1-c1cc(-c2ccco2)[nH]n1	i	10µM*	21	?	3%	-28%
CC(OC(=O)c1cccs1)C(=O)NC1CCCCC1C (stereo unspecified)	0%	-27%	-13	0%	16%	6%
C=CCC[C@H](Cc1ccc(F)cc1)C(=O)OC[C@H](Cc1c[nH]c2ccccc12)NC(=O)[C@@H](CC=C)CC(=O)N(CCO)Cc1ccccc1	i	?	3	18%	0%	-6%
Clc1cccc(CN2CCc3ccccc3C2)c1	·	·	10	·	·	·
O=C(C[n+]1ccccc1Cl)c1ccc(I)cc1	·	·	-1	·	·	·
Cc1ccccc1CN1CCN(C(=O)c2cccc3ccccc23)CC1	-13%	10µM*	-10	-7%	2%	2%
CCOc1ccccc1N1CC(c2nc3ccccc3n2CCCCOc2ccccc2)CC1=O (stereo unspecified)	i	1%	-4	1%	0%	·
O=C(Cc1cc(Cl)c2c(c1)OCCO2)NC1CCN(CC2CCCCC2)CC1	·	·	-1	·	·	·
Cc1nc2c(ccc3ccccc32)c(C)c1C	·	·	10	·	·	·
O=C(Nc1ccc(-n2cccn2)c(F)c1)C1CCCN(C(=O)c2ccoc2)C1 (stereo unspecified)	·	·	-31*	·	·	·
COc1cccc(-c2nc(N(C)C3CCCCC3)c3ccccc3n2)c1O	·	·	-5	·	·	·
Cc1cc(C)cc(OCC(=O)NNC(=O)c2ccccn2)c1	i	13µM*	0	?	-10%	-1%
O=C(Nc1cc(-c2ccccc2)nn1C1CCCCC1)c1ccc(Cl)cc1	-83%	10µM*	-6	-18%	-6%	-2%
Cc1ccc(C(C(=O)NC2CCCCC2)N(C(=O)CCCC(=O)Nc2ccccn2)c2ccc3c(c2)OCCO3)cc1 (stereo unspecified)	-21%	-5%	-20	-15%	-18%	5%
CCCCCNC(=O)c1cccc(S(=O)(=O)N2CC3(C)CC2CC(C)(C)C3)c1 (stereo unspecified)	-19%	6.3µM*	-4	-10%	4%	2%
C#Cc1ccc(C(=O)Nc2ccc(N3CCC(C)CC3)c(C(N)=O)c2)cc1	-20%	8.9µM*	-7	-13%	-11%	9%
COc1ccc(C2/C=C\CN(C(=O)c3ccc(C)cc3)[C@H](Cc3ccccc3)C(=O)N2Cc2ccc(F)cc2)cc1 (stereo partly specified)	-38%	10µM*	1	-8%	-2%[38.3 µM]	0%
CCOc1nc(Nc2ccc(OC)c(Cl)c2)nc(N2CCN(c3ccc(OC)cc3)CC2)n1	i	4.5µM*	-4	21%	0%	11%
COc1cc(CN2CCCC(C(=O)c3ccc4c5c(cccc35)CC4)C2)cc(OC)c1O (stereo unspecified)	-46%	11µM*	16	-16%	12%	4%
Cc1cc(C(=O)OC(C)C(=O)NC(N)=O)c2ccccc2n1 (stereo unspecified)	·	·	-32*	·	·	·
Fc1cccc(Cn2cc(C(=S)N3CCCCC3)c3ccccc32)c1	0%	7.9µM*	4	4%	-4%	1%

Source: PubChem BioAssay
